Consider 33 compounds from PubChem BioAssay AID1845226 (National Center for Advancing Translational Sciences (NCATS), 2023).

Structures are written as SMILES. Inconclusive results are not listed. Entries that show only a call come without a potency. The source made the active and inactive calls. Calls come from the whole dose curve; as a rule, active = well fitted inhibition curve with a large enough effect; inconclusive = small, poorly fitted or top-dose-only effect; inactive = no such curve, though single readings can be large or run the other way.

This assay in a line: Confirmatory fluorescence-based thiol-reactive (MSTI) qHTS assay for identification of artifact compounds. The method, boiled down: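 Fluorescence read-out (excitation 525 nm, emission 598 nm) tracks loss of the thiol probe MSTI, used at 4 uM in PBS buffer at pH 7.4. Test compounds are incubated 1 h at room temperature.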
On the technique in general: qHTS replaces the single test concentration by a dilution series.
Potency is the fitted concentration of half-maximal effect.

In the case of `O=C(Nc1cccc(Cc2ccccc2)c1)c1ccc(-c2cccc([N+](=O)[O-])c2)o1`, the Potency result was “inactive”.
The entry for `COc1ccc(N2C(=O)NC(NS(=O)(=O)c3ccc(Cl)cc3)(C(F)(F)F)C2=O)cc1` (stereo not drawn) is “inactive”.
For `Cc1cccc(NC(=O)CSc2nc3c([nH]c4ccccc43)c(=O)n2C)c1` the value was “inactive”.
The entry for `COc1ccc(C2Nc3ccccc3C(=O)N2CC(C)(C)C)cc1COc1ccc(NC(C)=O)cc1` (stereo not drawn) is “inactive”; for `c1coc(-c2nc3cc4ccccc4cc3nc2-c2ccco2)c1` it is 0.97 µM (active); for `Cc1cc(C)cc(NC(=O)CSc2oc(-c3cccs3)nc2S(=O)(=O)c2ccccc2)c1` it is “inactive”.
Take `CCSc1ncc(Cl)c(C(=O)Nc2c(C(=O)Nc3cccc(C)c3)oc3ccccc23)n1`: the Potency entry was “inactive”.
The entry for `CCCC12CN3CC(C)(CN(C1)C3c1ccc(CC)cc1)C2=O` (stereo not drawn) is “inactive”; for `CCc1cccc(NC(=O)CN2CCCN(Cc3cccc(C)c3)S2(=O)=O)c1` it is “inactive”; for `O=C(O)c1c(CNCc2cccc(F)c2)c2ccccc2n1Cc1ccccc1` it is “inactive”.
For `Cc1ccc(S(=O)(=O)Nc2ccc(F)cc2C(=O)Nc2nc(-c3ccccc3)cs2)cc1` the value was “inactive”; for `COc1ccc(C)cc1NC(=O)CN1C(=O)COc2ccc(S(=O)(=O)NC3CCCC3)cc21`, “inactive”; for `Cc1ccc(Cn2ccc(NC(=O)c3cc(-c4ccc(Cl)c(Cl)c4)on3)n2)cc1`, “inactive”.
The figure for `O=S(=O)(O)c1ccc(N=Nc2cc(S(=O)(=O)O)c3ccccc3c2O)c2ccccc12` is 0.194 µM (active); for `COC(=O)c1ccc(NC(=O)CC2C(=O)N(c3ccccc3)C(=O)N2Cc2cccs2)cc1` (stereo not drawn) it is “inactive”.
On to `CCCCCCCCCCCCCCCC(=O)N[C@H](CN1CCOCC1)[C@H](O)c1ccccc1`, for which the Potency is 12.2 µM (active).
Regarding `COc1ccccc1N1CCN(S(=O)(=O)c2c(C)nc3sc(C)c(C)n3c2=O)CC1`, the Potency entry is “inactive”.
For the compound `Cc1ccc(OCCn2c(CCNC(=O)c3c(F)cccc3F)nc3ccccc32)cc1`, the Potency entry is “inactive”.
The entry for `CCOc1ccc(NC(=O)CSc2nnc3scc(-c4ccccc4)n23)cc1` is “inactive”.
In the case of `CCC(Sc1ncc(S(=O)(=O)c2ccc(Cl)cc2)c(=O)[nH]1)C(=O)Nc1ccc(OC)cc1` (stereo not drawn), the Potency result was “inactive”.
As to `Cc1ccc(NC(=O)Cn2c(=O)oc3cc(S(=O)(=O)N4CCCCC4)ccc32)c(Cl)c1`, the Potency result was “inactive”.
The entry for `COCCn1c(=N)c(C(=O)NC2CCCC2)cc2c(=O)n3cc(C)ccc3nc21` is “inactive”; for `O=C1CC(c2ccc(O)c(O)c2)Oc2cc(O)cc(O)c21` (stereo not drawn) it is “inactive”.
The entry for `CCCN(C(=O)Cc1c(C(=O)O)[nH]c2ccc(Cl)cc12)c1ccc(OCC)cc1` is “inactive”; for `O=S(=O)(Nc1ccc(S(=O)(=O)Nc2nccs2)cc1)c1ccc2ccccc2c1` it is “inactive”; for `CCCCCn1c(=O)[nH]c2cc(C(=O)Nc3ccc(F)cc3)ccc2c1=O` it is “inactive”.
The figure for `O=C(O)CCc1c2ccc(=O)c(O)c-2oc2c(O)c(O)ccc12` is 1.09 µM (active).
With `O=C1CCCc2[nH]c(=O)c(-c3nc(-c4cccc([N+](=O)[O-])c4)cs3)cc21`, the Potency is 3.86 µM (active).
For `O=C(COc1ccccc1Cl)NCC1(N2CCOCC2)CCCCC1` the value was “inactive”.
The entry for `COc1cccc(N2CCN(c3c4c(nc5nncn35)CCC4)CC2)c1` is “inactive”; for `CCOc1ccc(CNC(=O)c2ccc3nc(CC)c(CC)nc3c2)cc1OC` it is “inactive”; for `O=C(CSc1nccn1C1CCCC1)Nc1ccc(C(F)(F)F)cc1` it is “inactive”.
The entry for `O=C(NCCN1CCCCC1)c1ccc(Cn2c(SCc3ccc(F)cc3)nc3cccnc32)cc1` is “inactive”.
